Among the data in PubChem BioAssay (Tox21) are Potency and fluorescence, % of fluorescent control values, retold here.

Values without a mark were called inactive. Entries that show only a call come without a potency. The source made the active and inactive calls. The call rests on the fitted dose curve; in most records, active means well fitted curve in the direction sought with a large enough effect in the repeat runs; inconclusive means weak or mixed curves; inactive means flat fitted curve, though single readings scatter.
Potency means the concentration at half of the fitted maximal effect.

A short description of the assay: qHTS assay to test for compound auto fluorescence at 460 nm (blue) in HEK293 cell free culture (AID 720681). As to conditions: cell-free medium, autofluorescence 405/460 nm (blue); series mostly up to 91.3 µM. An excerpt: U.S. Tox21 Program National Center for Advancing Translational Sciences [NCATS] NIH Chemical Genomics Center [NCGC] U.S. Environmental Protection Agency [EPA] National Institutes of Environmental Health Sciences [NIEHS] National Toxicology Program [NTP] U.S. Food and Drug Administration [FDA] Tox21 Assay Overview: Compound auto fluorescence often interferes with screening of the compound library against various biological targets and signaling pathways. Some of these compounds may have fluorophoric properties. Such properties may interfere with the assay outputs resulting in false positives and/or negatives. To decrease such complications and ensure the compound activities are relevant in terms of biological response, the Tox21 10K compound library was screened for auto fluorescence. From the fluorophores used as reporter signals in our screening assays, the auto fluorescence equivalencies of compounds against three fluorophores have been evaluated: Triamterene, Fluorescein and Rose Bengal sodium for blue, green and red fluorescence, respectively. The fluorescence intensities were measured using Excitation/Emission wavelengths at 405/460nm, 485/535nm and 540/590nm for blue, green and red labels, respectively. This assay includes the blue fluorescence data.
Tox21 Assay Protocol Summary: 5 uL of culture medium (DMEM containing 10% FBS) per well was dispensed into black wall/clear bottom 1536-well plates using a Multidrop Combi Dispenser (ThermoFisher Scientific, Waltham, MA). After 23 nL compound or DMSO vehicle was transferred into assay plate by a pintool work station (Kalypsys, San Diego, CA), fluorescence intensities in the assay plates were measured by an Envision (PerkinElmer, Shelton, CT) plate reader using three labels for measuring blue, green and red fluorescence at […] 460, 535 and 590nm respectively.
Regarding `Cc1ccc(C(=O)C(C)CN2CCCCC2)cc1` (stereo not given), the Potency result is “inactive”.

Consider `CCCCOC(O)CC` (stereo not given), for which the Potency entry is “inactive”.

In the case of `COCCCCCCCCOCCC[Si](C)(O[Si](C)(C)C)O[Si](C)(C)C`, the Potency entry was “inactive”.

On to `Cc1ccccn1`, for which the Potency result was “inactive”.

As for `CC(C)CCCC(C)CCO` (stereo not given), the Potency entry is “inactive”.

Turning to `CC(=O)OC/C=C/c1ccccc1`, the Potency entry is “inactive”.

Regarding `NC(=S)N/N=C/c1cccnc1`, the Potency result is “inactive”.

Take `N#CCCNCCC#N`: the Potency entry was “inactive”.

For `CN(C)CC/C=C1\c2ccccc2COc2ccccc21`, the Potency entry was “inactive”.

As for `CC(C)(C)c1cc(CO)cc(C(C)(C)C)c1O`, the Potency result is “inactive”.

`CCCC[C@H]1CN(CC2CCOCC2)C(=O)OC12CCN(C1(C)CCN(C(=O)c3c(C)ncnc3C)CC1)CC2`: the Potency result was “inactive”.

`O=S(=O)(O)c1ccc(O)c2ncccc12`: the Potency entry was “inactive”.

On to `CCCCCCCC/C=C\CCCCCCCC(N)=O`, for which the Potency entry was “inactive”.

In the case of `Cl/C(=C\n1cncn1)c1ccc(Cl)cc1Cl`, the Potency entry is “inactive”.

With `CC1(C)CCC(C)(C)c2cc(NC(=O)c3ccc(C(=O)O)cc3)ccc21`, the Potency result was “inactive”.

For `O=C(O)COC(=O)Cc1ccccc1Nc1c(Cl)cccc1Cl`, the fluorescence, % of fluorescent control was 0.0686% [at 18.6 µM].

In the case of `O=C(CC(=O)c1ccccc1)c1ccccc1`, the Potency result is “inactive”.

As to `CC1=CC(=O)/C(=C(/C)O)C(=O)O1`, the Potency entry is “inactive”.

As for `Nc1nc(N)c(-c2ccccc2)s1`, the Potency result was “inactive”.

Take `Cc1c(Cn2ccnc2)c2ccccc2n1CCC(=O)O`: the Potency result is “inactive”.

On to `CC(=O)N(O)CCCCCNC(=O)CCC(=O)N(O)CCCCCNC(=O)CCC(=O)N(O)CCCCCN`, for which the fluorescence, % of fluorescent control is 0.0573% [at 18.6 µM].

As to `CC(C)CCCCCCOC(=O)c1ccc(C(=O)OCCCCCCC(C)C)c(C(=O)OCCCCCCC(C)C)c1`, the Potency entry was “inactive”.

For `O=C(c1ccc(O)cc1)c1ccc(O)cc1`, the Potency entry is “inactive”.

For `Cc1occc1S`, the Potency result is “inactive”.

Turning to `CC(C)(C)c1ccc(S)cc1`, the Potency result was “inactive”.

Consider `CC(=O)O[C@@H]1C(=O)O[C@@H]2[C@H]1OC(=O)[C@@H]2OC(C)=O`, for which the Potency result is “inactive”.

For the molecule `CCOC(=O)C1=NN(c2ccccc2)C(=O)C1`, the Potency entry is “inactive”.

On to `Nc1ccc(C(=O)Nc2ccccc2N)cc1`, for which the Potency entry was “inactive”.

`CCCCCOC(=O)COc1cc(N2C(=O)C3=C(CCCC3)C2=O)c(F)cc1Cl`: the Potency result was “inactive”.

In the case of `CC1CCc2cc(F)cc3c(=O)c(C(=O)O)cn1c23` (stereo not given), the Potency entry was “inactive”.

On to `Cn1c(=O)c2c(ncn2CC(O)CO)n(C)c1=O` (stereo not given), for which the fluorescence, % of fluorescent control was -0.0654% [at 18.6 µM].

For `CCN(CC)C(C)=O`, the Potency entry is “inactive”.

Consider `C=CC(C)(CCC=C(C)C)OC(=O)c1ccccc1` (stereo not given), for which the Potency result is “inactive”.

As for `O=C(O)/C=C/c1cnc[nH]1`, the Potency entry is “inactive”.

As for `COC(=O)C(C)=O`, the Potency entry was “inactive”.

Regarding `CNCC[C@@H](Oc1ccccc1C)c1ccccc1`, the Potency entry was “inactive”.

Consider `Nc1nc(CC(=O)O)cs1`, for which the Potency result is “inactive”.

Regarding `Nc1nc(N)c2nc(CNc3ccc(C(=O)N[C@@H](CCC(=O)O)C(=O)O)cc3)cnc2n1`, the Potency was 39.8 µM (active).

As to `COCCO`, the Potency result was “inactive”.

In the case of `COC(Cc1ccccc1)OC`, the Potency result was “inactive”.
